Source: PubChem BioAssay (NCATS)
“And” between values parts separate entries of the source, which are not always exact repeats. Equal values may be shown once. Inconclusive results are not listed. The source made the active and inactive calls. Unless noted, calls follow the shape of the dose curve; as a rule, active = well fitted curve in the direction sought with a large enough effect; inconclusive = small, poorly fitted or top-dose-only effect, or another doubt; inactive = no such curve, though single readings can be large; an effect the other way counts as inactive or inconclusive.

Experiments:
[1] = qHTS Assay for Lipid Storage Modulators (AID 1519; calls by dose curve; as to activity change, negative = inhibition: % is scaled to controls: 0 for no effect and ±100 for the full control effect); settings: Drosophila S3 cells, BODIPY lipid droplet/cell ratio, laser cytometry, cells loaded with oleic acid
Procedure, shortened: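 Cells seeded at 5,000 per well were treated with compounds over a concentration series and loaded with oleic acid (400 uM, as added). Lipid droplet fluorescence (488 nm excitation, 500-530 nm channel) was read by laser-scanning cytometry and normalized to 20 uM Triacsin C.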

[2] = target: Alpha-galactosidase A (Homo sapiens) (UniProt P06280); assay: Counterscreen for Glucocerebrosidase Inhibitors: qHTS Assay for Human alpha-Galactosidase at pH 4.5 (AID 992); settings: purified enzyme, fluorogenic substrate; series mostly up to 76.9 µM; also: 0% is about no effect
Chain of Alpha-galactosidase A (Homo sapiens) (P06280 whole entry, looked up): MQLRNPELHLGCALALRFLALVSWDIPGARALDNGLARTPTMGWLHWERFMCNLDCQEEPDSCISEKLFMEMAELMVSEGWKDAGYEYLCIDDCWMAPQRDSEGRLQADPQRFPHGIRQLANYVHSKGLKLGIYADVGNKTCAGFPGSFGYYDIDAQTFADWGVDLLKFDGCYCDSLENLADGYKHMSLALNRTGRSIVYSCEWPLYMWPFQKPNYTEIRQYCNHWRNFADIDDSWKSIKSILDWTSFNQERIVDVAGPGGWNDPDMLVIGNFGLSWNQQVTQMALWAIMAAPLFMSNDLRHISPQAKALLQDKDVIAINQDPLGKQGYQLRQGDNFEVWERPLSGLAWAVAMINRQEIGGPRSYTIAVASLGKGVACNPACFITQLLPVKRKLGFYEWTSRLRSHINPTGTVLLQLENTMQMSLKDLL
Procedure, shortened: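 Enzyme at 2 nM final was combined with compound (0.7 nM to 77 uM) and 80 uM 4-methylumbelliferyl alpha-D-galactopyranoside in 50 mM citric acid, 0.005% Tween-20, pH 4.5. After 20 min at room temperature, fluorescence was read (Ex 365/Em 440 nm); AC50 came from Hill fits.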

[3] = target: alpha-glucosidase (Oryza sativa, rice) (UniProt Q653V4); assay: Counterscreen for Glucocerebrosidase Inhibitors: qHTS Assay for Rice alpha-Glucosidase at pH 5.0 (AID 997); settings: rice alpha-glucosidase enzyme activity; series mostly up to 76.9 µM;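 also: 0% = full activity with enzyme and -100% = basal without enzyme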
Procedure, shortened: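 Rice alpha-glucosidase (4 nM final) with 400 uM 4-methylumbelliferyl-alpha-D-glucopyranoside in citrate buffer pH 5.0, 20 min at room temperature, stopped at pH 10; fluorescence 365/440 nm, compounds 0.7 nM–77 uM, AC50 from Hill fits.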

[4] = target: DNA repair nuclease/redox regulator APEX1 (Homo sapiens) (UniProt P27695); assay: qHTS Validation Assay for Inhibitors of the Human Apurinic/apyrimidinic Endonuclease 1 (APE1) (AID 1705; also: potency is read from the fitted curve at half-maximal effect;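 as to activity change, negative = inhibition: TAMRA fluorescence gain over two minutes as APE1 cuts a quenched THF abasic duplex; % is scaled to controls: 0 for no effect and ±100 for the full control effect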); settings: purified APE1 endonuclease activity, fluorescence, titration; series mostly up to 57.1 µM
Chain of DNA repair nuclease/redox regulator APEX1 (Homo sapiens) (P27695 whole entry, looked up): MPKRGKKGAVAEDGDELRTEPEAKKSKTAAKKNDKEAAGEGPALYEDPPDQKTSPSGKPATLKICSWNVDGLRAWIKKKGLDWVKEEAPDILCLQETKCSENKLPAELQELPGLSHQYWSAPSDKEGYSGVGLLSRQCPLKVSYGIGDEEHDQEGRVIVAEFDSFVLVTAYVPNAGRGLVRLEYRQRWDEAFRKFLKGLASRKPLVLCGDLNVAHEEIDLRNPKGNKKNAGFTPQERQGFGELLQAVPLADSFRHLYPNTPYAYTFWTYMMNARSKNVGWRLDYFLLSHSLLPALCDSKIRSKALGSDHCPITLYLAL
Procedure, shortened: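 Endonuclease activity of human APE1 is followed as dequenching when the enzyme incises a tetrahydrofuran abasic site in a short duplex labelled 5'-TAMRA/3'-BHQ-2 (50 nM final), after 15 min enzyme–compound preincubation at room temperature.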

[5] = Counterscreen for APE1 Inhibitors: Fluorescent Dye Displacement Validation Assay (AID 1707); settings: fluorescent dye displacement from DNA; series mostly up to 57.1 µM;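 also: plate controls were ThO with dsDNA and no compound for no effect and ThO without dsDNA for full effect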
Procedure, shortened: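 Thiazole Orange displacement from dsDNA: 250 nM ThO with 50 nM TAMRA-labelled abasic-site (tetrahydrofuran) duplex in 50 mM Tris-HCl pH7.5, 50mM NaCl, 2 mM MgCl2, 0.01% Tween-20. Loss of endpoint fluorescence (ex 480 nm, em 540 nm) flags DNA binders.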

[6] = Cell Viability - LYMP2-020 (AID 986); settings: series mostly up to 92.2 µM;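 also: plate controls were DMSO only for no effect and tetraoctylammonium bromide at 92 µM for full effect; nearly all actives have a fitted effect of over 55% in size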
Procedure, shortened: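 Human lymphoblastoid cells, 2500/well, were pre-incubated 5 hr at 37 C, then exposed to compounds for 24 hr at 37 C in complete medium. Intracellular ATP was read by CellTiter-Glo luminescence, and AC50 was derived by Hill fitting of concentration-response data.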

[7] = Cell Viability - LYMP2-024 (AID 988); settings: LYMP2-024 lymphoblastoid cell viability; series mostly up to 92.2 µM;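 also: plate controls were DMSO only for no effect and 92 µM tetraoctylammonium bromide for full effect; nearly all actives have a fitted effect of over 60% in size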
Procedure, shortened: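 Human lymphoblastoid cells (2500/well) in complete medium were preincubated 5 hr at 37 C, then exposed to compounds for 24 hr at 37 C. Intracellular ATP was read by CellTiter-Glo luminescence; AC50 from Hill-equation fits of concentration-response data.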

[8] = Cell Viability - LYMP2-026 (AID 989); settings: LYMP2-026 lymphoblastoid cell viability, qHTS; series mostly up to 92.2 µM; also: % is scaled to controls: 0 for no effect and ±100 for the full control effect; nearly all actives have a fitted effect of over 50% in size
Procedure, shortened: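 Human lymphoblastoid cells (2500/well) in complete medium were preincubated 5 hr at 37 C, then exposed to compounds for 24 hr at 37 C. Cellular ATP was read by CellTiter-Glo luminescence; AC50 from Hill-equation fits of concentration-response data.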

[9] = Cell Viability - LYMP1-002 - Assay at 40 hr (AID 994); settings: LYMP1-002 lymphoblastoid cell viability; series mostly up to 92.2 µM;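 also: 0% = DMSO only and full inhibition = 92 µM tetraoctylammonium bromide; nearly all actives have a fitted effect of over 60% in size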
Procedure, shortened: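 Human lymphoblastoid cells, 2500/well in complete medium, were preincubated 5 hr at 37 C, then exposed to compounds for 40 hr at 37 C. Intracellular ATP was read by CellTiter-Glo luminescence after 30 min at room temperature; AC50 from Hill-equation fits.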

[10] = measured here: cell count channel max response
[11] = measured here: lipid channel max response

COc1ccc(OC)c(C(O)CNC(=O)CN)c1 (stereo unspecified)
activity change, negative = inhibition ([1]; at 57.5 µM (top of the series)): 8.05% (inactive) | max response [1, 10]: 10.1% | max response [1, 11]: 23.2%

Oc1c(I)cc(I)c2cccnc12
activity change, negative = inhibition ([1]; at 57.5 µM (top of the series)): -2.05% (inactive) | max response [1, 10]: 9.29% | max response [1, 11]: 10.6%

O=C(CCCN1CCC(O)(c2ccc(Br)cc2)CC1)c1ccc(F)cc1
activity change, negative = inhibition ([1]; at 25.7 µM (top of the series)): -4.42% (inactive) | max response [1, 10]: -5.85% | max response [1, 11]: -9.42%

CN(C)CC/C=C1\c2ccccc2Sc2ccc(Cl)cc21
activity change, negative = inhibition ([1]; at 25.7 µM (top of the series)): -2% (inactive) | activity change, negative = inhibition ([1]; at 57.5 µM (top of the series)): 8.38% (inactive) | max response [1, 10]: -15.8% and 5.25% | max response [1, 11]: -14.2% and 16.4%

COc1ccc(CCN2CCC(Nc3nc4ccccc4n3Cc3ccc(F)cc3)CC2)cc1
activity change, negative = inhibition ([1]; at 25.7 µM (top of the series)): -7.48% (inactive) | activity change, negative = inhibition ([1]; at 57.5 µM (top of the series)): 12.8% (inactive) | max response [1, 10]: -13.7% and 8.29% | max response [1, 11]: -24.1% and 21%

Cc1cc(=O)n(-c2ccccc2)n1C
activity change, negative = inhibition ([1]; at 25.7 µM (top of the series)): 1.11% (inactive) | activity change, negative = inhibition ([1]; at 57.5 µM (top of the series)): 0.266% (inactive) | max response [1, 10]: -1.15% and 10.6% | max response [1, 11]: 1.09% and 14.3%

Cc1c(N(C)CS(=O)(=O)O)c(=O)n(-c2ccccc2)n1C
activity change, negative = inhibition ([1]; at 25.7 µM (top of the series)): 0.216% (inactive) | activity change, negative = inhibition ([1]; at 57.5 µM (top of the series)): 9.06% (inactive) | max response [1, 10]: -6.35% and 7.26% | max response [1, 11]: -5.13% and 21%

NCCCC[C@H](N[C@@H](CCc1ccccc1)C(=O)O)C(=O)N1CCC[C@H]1C(=O)O
activity change, negative = inhibition ([1]; at 25.7 µM (top of the series)): 0.781% (inactive) | max response [1, 10]: 1.7% | max response [1, 11]: 0.636%

CC(C)(CO)[C@@H](O)C(=O)NCCCO
activity change, negative = inhibition ([1]; at 57.5 µM (top of the series)): 2.51% (inactive) | max response [1, 10]: 21.8% | max response [1, 11]: 22.3%

COc1cc(-c2ccc(=O)[nH]n2)ccc1OC(F)F
outcome [2]: inactive | outcome [3]: inactive | Potency [4]: inactive | outcome [5]: inactive

CC(C)NC[C@@H](O)COc1cccc2ccccc12
outcome [2]: inactive | outcome [3]: inactive | activity change, negative = inhibition ([1]; at 25.7 µM (top of the series)): -1.02% (inactive) and 0.265% (inactive) and -0.0202% (inactive) | activity change, negative = inhibition ([1]; at 57.5 µM (top of the series)): 2.8% (inactive) | max response [1, 10]: -4.01% [middle of 4 runs] | max response [1, 11]: -1.83% [middle of 4 runs] | Potency [4]: 5.01 µM (active) | outcome [5]: inactive

COc1cc(NS(C)(=O)=O)ccc1Nc1c2ccccc2nc2ccccc12
outcome [2]: inactive | outcome [3]: inactive | activity change, negative = inhibition ([1]; at 57.5 µM (top of the series)): 0.361% (inactive) | max response [1, 10]: -18.5% | max response [1, 11]: -18.7%

O=c1ccc2ccccc2o1
Potency [6]: inactive | Potency [7]: inactive | Potency [8]: inactive | Potency [9]: inactive

CN1[C@@H]2CC[C@H]1CC(OC(=O)c1c[nH]c3ccccc13)C2 (stereo partly specified)
outcome [2]: inactive | outcome [3]: inactive

CCCC1O[C@@H]2C[C@H]3[C@@H]4CCC5=CC(=O)C=C[C@]5(C)[C@H]4[C@@H](O)C[C@]3(C)[C@]2(C(=O)CO)O1 (stereo partly specified)
outcome [2]: inactive | outcome [3]: inactive
